Data taken from PubChem BioAssay AID1159580 (chemical genetic matrix, 2015).
Among all 5,500 compounds or so, about 2,000 (36%) were called active. Inconclusive results (about 18%) are left out. Cut-off read from the data, not from the text of the source: active = normalized growth mostly below about 0.91 (no sharp cut-off); inconclusive = no clear call, values can overlap the other calls; inactive = mostly above about 0.92. Some of the results follow.

Assay: chemical genetic growth profiling, strain panel (AID 1159580);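 note: tested at 20 µM; growth read once vehicle control cultures reached saturation at 30 °C; 1 = growth at the plate median or of vehicle wells; lower values mean less growth of the strain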
Settings: S. cerevisiae deletion strains, growth OD

Measured: normalized growth

CCN1C[C@]2(C)CC[C@H](O)[C@@]34C5C[C@@H]6[C@@H](OC)C[C@@](O)(C5[C@H]6O)[C@@H](CC23)C14 (stereo partly specified)
inactive: locus YAL013W, strain DEP1, hits give low values 1.01 | locus YAL040C, strain CLN3, hits give low values 1 | locus YCL061C, strain MRC1 (second series), hits give low values 1 | locus YDR150W, strain NUM1, hits give low values 0.996 | locus YDR363W, strain ESC2, hits give low values 1.03 | locus YER002W, strain NOP16, hits give low values 1.01 | locus YGR078C, strain PAC10, hits give low values 0.999 | locus YGR229C, strain SMI1, hits give low values 1.02 | locus YMR307W, strain GAS1, hits give low values 0.999 | locus YNL128W, strain TEP1, hits give low values 1 | locus YNL153C, strain GIM3, hits give low values 1.01 | locus YNL175C, strain NOP13, hits give low values 1.01 | locus YNL197C, strain WHI3, hits give low values 1.01 | locus YNL224C, strain SQS1, hits give low values 0.997 | locus YOR083W, strain WHI5 (second series), hits give low values 1.01 | locus YPL241C, strain CIN2, hits give low values 1
